Assays:
Test in all cases: log2 ratio of Biotin-Ahx-Ub-VS probe labelling (fragment/DMSO); higher = less target engagement (more negative = stronger competition), active = hit call of the paper (q ≤ 0.05, log2 ratio ≤ -1)
Conditions in all cases: compound concentration: 200 uM; treatment time: 3 h
USP19 = target: T1, USP19 (UniProt O94966)
T1 sequence (whole entry): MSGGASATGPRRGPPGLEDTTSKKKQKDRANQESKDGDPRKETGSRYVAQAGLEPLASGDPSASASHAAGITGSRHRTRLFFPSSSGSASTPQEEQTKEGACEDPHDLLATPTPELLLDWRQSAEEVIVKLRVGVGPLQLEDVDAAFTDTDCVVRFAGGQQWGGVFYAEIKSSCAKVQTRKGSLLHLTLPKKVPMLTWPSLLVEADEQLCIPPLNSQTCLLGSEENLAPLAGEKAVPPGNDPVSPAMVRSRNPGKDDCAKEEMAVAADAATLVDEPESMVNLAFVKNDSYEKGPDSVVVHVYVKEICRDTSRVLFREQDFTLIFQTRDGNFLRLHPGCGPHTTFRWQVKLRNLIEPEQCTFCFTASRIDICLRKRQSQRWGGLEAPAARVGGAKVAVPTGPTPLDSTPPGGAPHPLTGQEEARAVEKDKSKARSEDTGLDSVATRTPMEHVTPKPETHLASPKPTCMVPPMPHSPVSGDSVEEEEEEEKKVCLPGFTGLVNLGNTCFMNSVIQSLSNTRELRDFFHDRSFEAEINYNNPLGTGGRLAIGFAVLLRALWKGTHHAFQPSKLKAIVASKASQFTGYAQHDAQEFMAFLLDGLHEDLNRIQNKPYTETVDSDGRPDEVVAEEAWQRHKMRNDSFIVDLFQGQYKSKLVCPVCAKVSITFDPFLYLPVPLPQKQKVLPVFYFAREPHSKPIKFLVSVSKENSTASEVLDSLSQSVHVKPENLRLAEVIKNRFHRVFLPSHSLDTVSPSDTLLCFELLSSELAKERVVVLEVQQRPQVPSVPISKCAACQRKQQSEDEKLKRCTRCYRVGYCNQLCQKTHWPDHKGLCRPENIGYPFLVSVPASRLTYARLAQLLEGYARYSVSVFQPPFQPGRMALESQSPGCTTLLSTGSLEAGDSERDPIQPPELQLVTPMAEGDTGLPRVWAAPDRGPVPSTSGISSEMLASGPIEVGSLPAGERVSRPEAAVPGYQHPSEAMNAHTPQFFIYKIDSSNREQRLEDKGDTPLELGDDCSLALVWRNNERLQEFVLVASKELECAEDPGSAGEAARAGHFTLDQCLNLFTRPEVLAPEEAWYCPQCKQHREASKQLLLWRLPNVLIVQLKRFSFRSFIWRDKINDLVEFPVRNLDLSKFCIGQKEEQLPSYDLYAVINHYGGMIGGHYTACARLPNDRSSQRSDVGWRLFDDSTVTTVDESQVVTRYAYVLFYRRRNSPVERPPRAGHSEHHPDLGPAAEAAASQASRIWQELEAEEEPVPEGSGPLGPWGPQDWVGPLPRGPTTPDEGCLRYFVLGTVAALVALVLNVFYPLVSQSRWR
Procedure, shortened: (§1)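 Labelling with Biotin-Ahx-Ub-VS (0.5 µM final, 1 h) followed a 3 h triplicate treatment of HEK293T lysate (495 µg per sample, Tris/CHAPS/IGEPAL buffer with protease inhibitors) with fragment at 200 µM or vehicle. Labelled DUBs were NeutrAvidin-enriched, digested with LysC and trypsin, and run by diaPASEF LC-MS/MS. The values, average log2 fragment/vehicle ratios by unpaired t-test, come from global-median-normalised Spectronaut label-free quantities. Proteins with ≥2 unique peptides were used.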

USP22 = target: T2, USP22 (UniProt Q9UPT9)
T2 sequence (whole entry): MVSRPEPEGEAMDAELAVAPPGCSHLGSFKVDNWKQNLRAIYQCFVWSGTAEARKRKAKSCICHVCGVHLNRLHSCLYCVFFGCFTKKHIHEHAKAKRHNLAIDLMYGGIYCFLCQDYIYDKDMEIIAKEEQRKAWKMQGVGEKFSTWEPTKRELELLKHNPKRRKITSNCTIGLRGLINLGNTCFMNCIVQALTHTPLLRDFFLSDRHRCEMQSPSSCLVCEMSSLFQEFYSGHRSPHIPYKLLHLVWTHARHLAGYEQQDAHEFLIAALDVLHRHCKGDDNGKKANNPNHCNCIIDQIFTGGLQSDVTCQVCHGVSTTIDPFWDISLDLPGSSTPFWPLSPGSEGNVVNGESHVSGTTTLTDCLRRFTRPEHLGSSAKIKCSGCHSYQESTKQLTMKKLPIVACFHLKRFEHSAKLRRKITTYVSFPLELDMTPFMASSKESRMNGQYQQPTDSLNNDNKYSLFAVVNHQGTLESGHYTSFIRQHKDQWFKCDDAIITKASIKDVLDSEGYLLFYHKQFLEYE
Procedure, shortened: as §1

USP24 = USP24 (UniProt Q9UPU5)
Chain of USP24 (Q9UPU5 whole entry): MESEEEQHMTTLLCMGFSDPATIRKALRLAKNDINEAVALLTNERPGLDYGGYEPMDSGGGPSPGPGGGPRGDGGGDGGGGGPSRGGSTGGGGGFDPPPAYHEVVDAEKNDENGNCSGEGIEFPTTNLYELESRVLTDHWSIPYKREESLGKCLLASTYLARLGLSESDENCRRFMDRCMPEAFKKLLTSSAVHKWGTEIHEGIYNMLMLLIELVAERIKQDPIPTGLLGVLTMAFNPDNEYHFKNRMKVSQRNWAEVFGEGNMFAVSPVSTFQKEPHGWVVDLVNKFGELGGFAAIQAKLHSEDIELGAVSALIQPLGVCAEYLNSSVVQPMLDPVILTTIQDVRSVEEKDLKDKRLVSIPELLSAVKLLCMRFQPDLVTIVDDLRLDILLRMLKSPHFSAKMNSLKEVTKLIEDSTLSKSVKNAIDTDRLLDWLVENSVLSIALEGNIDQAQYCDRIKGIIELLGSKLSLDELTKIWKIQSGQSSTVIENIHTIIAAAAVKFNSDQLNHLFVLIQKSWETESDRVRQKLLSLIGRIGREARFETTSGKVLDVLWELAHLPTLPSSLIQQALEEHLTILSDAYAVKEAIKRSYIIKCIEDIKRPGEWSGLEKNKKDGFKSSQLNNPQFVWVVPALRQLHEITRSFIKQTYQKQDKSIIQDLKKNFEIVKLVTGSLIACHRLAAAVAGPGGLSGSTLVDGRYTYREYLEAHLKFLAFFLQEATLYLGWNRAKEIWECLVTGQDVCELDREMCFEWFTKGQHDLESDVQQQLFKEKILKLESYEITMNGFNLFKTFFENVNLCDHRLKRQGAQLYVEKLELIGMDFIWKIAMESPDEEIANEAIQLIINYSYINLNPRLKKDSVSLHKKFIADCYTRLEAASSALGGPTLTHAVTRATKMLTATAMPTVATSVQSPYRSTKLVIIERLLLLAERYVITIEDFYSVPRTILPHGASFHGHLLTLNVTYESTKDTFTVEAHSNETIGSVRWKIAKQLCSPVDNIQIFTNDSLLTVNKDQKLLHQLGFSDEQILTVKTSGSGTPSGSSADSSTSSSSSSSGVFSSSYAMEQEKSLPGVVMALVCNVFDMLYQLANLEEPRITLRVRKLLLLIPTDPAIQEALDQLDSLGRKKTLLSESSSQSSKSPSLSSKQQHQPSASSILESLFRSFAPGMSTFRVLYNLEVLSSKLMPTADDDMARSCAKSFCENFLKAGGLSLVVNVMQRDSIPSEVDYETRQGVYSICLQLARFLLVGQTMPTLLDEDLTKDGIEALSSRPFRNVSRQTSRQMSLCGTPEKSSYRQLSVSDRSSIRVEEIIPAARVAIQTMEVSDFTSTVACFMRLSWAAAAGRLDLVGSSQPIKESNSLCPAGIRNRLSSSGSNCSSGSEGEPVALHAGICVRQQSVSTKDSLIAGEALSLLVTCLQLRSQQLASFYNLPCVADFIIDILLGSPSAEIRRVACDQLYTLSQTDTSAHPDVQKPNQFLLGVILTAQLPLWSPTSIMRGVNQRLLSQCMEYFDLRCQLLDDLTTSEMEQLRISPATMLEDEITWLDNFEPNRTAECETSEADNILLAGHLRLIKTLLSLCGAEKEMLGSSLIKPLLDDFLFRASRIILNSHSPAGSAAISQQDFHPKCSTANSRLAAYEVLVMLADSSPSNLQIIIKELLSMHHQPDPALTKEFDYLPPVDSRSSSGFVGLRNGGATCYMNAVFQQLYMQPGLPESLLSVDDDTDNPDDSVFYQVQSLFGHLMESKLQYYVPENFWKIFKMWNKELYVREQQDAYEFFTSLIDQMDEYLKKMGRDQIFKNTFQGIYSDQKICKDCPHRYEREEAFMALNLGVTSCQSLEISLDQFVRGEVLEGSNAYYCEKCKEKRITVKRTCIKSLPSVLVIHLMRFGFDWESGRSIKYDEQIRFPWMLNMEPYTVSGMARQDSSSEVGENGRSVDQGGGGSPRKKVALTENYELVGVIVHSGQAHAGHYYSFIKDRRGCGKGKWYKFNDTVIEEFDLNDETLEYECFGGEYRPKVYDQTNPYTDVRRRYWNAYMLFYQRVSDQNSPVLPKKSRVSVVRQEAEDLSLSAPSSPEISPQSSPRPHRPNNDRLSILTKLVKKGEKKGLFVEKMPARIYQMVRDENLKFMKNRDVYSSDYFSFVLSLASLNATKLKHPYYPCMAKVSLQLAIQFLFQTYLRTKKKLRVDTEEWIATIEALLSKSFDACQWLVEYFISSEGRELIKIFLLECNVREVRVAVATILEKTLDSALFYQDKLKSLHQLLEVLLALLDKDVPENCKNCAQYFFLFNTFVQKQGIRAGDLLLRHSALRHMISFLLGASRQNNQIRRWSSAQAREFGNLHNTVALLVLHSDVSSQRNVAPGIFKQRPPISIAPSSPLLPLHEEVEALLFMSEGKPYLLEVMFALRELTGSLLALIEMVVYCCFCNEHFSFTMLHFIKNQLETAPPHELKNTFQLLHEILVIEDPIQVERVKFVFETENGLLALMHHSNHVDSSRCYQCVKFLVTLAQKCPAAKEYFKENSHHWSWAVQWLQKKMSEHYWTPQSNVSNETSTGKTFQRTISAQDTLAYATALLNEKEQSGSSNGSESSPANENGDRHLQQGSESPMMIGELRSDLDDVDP
Procedure, shortened: as §1

USP25 = target: T3, USP25 (UniProt Q9UHP3)
T3 sequence (whole entry): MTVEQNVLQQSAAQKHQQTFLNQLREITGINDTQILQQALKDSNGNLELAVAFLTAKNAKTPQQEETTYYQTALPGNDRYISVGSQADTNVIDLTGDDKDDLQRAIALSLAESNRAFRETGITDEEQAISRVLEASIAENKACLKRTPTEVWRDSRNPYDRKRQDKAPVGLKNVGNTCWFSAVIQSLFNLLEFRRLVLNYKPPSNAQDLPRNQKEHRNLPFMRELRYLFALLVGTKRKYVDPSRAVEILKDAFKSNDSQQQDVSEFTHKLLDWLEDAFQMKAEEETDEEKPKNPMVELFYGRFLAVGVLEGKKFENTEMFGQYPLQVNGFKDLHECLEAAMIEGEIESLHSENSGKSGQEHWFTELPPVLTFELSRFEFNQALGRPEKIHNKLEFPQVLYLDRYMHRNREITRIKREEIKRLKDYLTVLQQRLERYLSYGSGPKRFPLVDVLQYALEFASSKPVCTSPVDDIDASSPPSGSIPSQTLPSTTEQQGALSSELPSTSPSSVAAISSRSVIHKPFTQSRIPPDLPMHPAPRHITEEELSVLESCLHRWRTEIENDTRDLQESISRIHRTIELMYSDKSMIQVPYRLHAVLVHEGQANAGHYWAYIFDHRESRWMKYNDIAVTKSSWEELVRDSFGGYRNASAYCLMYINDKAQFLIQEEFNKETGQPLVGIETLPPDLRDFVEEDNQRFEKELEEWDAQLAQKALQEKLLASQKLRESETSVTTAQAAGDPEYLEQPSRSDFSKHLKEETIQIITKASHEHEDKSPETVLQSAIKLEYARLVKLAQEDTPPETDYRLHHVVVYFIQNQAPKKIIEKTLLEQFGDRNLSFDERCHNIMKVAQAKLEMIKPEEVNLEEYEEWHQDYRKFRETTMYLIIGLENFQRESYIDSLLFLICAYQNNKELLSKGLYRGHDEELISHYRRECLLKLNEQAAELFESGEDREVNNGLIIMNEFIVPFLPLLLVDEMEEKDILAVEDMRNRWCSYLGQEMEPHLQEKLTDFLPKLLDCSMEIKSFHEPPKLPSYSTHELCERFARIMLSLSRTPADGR
Procedure, shortened: as §1

USP28 = target: T4, USP28 (UniProt Q96RU2)
T4 sequence (whole entry): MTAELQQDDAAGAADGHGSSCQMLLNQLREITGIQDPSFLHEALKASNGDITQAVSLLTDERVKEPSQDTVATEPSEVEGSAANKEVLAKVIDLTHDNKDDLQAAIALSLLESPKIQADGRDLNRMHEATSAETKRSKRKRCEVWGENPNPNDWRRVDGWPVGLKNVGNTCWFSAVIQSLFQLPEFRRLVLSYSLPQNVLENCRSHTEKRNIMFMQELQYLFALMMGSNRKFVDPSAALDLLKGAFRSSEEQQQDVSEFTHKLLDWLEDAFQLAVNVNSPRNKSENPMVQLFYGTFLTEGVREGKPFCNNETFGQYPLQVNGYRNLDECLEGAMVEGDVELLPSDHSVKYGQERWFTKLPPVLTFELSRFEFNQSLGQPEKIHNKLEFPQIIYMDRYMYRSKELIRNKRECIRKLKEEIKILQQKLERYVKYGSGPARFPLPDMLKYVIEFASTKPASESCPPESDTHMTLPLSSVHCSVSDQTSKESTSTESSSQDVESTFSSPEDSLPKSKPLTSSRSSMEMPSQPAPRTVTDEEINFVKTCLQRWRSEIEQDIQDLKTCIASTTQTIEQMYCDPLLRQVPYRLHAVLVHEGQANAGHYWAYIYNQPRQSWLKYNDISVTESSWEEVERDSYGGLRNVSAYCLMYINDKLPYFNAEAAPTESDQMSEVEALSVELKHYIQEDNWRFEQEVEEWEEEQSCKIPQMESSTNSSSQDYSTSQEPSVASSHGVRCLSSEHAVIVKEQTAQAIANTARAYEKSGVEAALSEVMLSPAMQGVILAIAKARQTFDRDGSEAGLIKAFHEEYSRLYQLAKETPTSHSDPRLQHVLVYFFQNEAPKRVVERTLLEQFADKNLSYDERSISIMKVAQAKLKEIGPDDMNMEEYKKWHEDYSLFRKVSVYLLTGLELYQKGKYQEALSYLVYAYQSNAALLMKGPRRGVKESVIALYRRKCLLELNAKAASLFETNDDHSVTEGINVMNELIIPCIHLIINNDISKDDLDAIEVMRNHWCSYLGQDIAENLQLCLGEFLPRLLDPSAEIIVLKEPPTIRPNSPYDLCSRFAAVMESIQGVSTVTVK
Procedure, shortened: as §1

Measured: log2 ratio of Biotin-Ahx-Ub-VS probe labelling

Cl.Cn1ncc2c1CCCC2NC(=O)CCl (stereo not given)
inactive: USP19 -0.297 | USP22 0.202 | USP24 -0.29 | USP25 -0.289 | USP28 -0.57
